TRHR agonist: TRH receptor (human) agonism. P34981. TRHR cells, calcium flux fluo-8, FDSS agonist mode. activation, % at 2 µM. 0.18% of 360,000 active. AID 493084; in the data active means activation above about 30%; further: 0% is about no effect
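TRHR-expressing cells, plated overnight in medium with 10% serum, were loaded with fluo-8 calcium dye at room temperature. After a 10 s baseline, library compound was pin-added and calcium release was recorded kinetically (ex 480/em 530) as agonist response.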
PTHR1 agonist: agonists of human PTHR1 parathyroid hormone receptor; 0.075% of 410,000 active; Q03431; HEK293 GP2 PTHR1 cells, GloSensor cAMP luminescence, 1 h; Potency, µM (series often up to 115 µM), without a hit: top-dose activation, actives largely listed as activators; further: potency means the concentration at half of the fitted maximal effect; nearly all actives have a fitted effect of over 55% in size
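HEK-293-derived GP2 cells expressing PTHR1 and a GloSensor cAMP reporter, 3,000/well, plated overnight, given luciferin plus IBMX (each 0.5 mM as added) for 1 h at 37 °C, then compound for 1 h at 37 °C. Luminescence was read after 15 min at room temperature.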
HEK293 tox: cytotoxicity in counter-screen for GLP-1R inverse agonists; Potency, µM (doses to about 38.3 µM), inactives show top-dose activity change, negative = inhibition, usual class: inhibitors; HEK293 cAMP-luciferase reporter cells, luminescence, 24 h; 0.13% of 410,000 active;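 further: loss of luciferase light is scored as toxicity; potency means the concentration at half of the fitted maximal effect; on the % scale 0 is the no-effect control and ±100 the full control effect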
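Luminescence readout: signal drop marks cytotoxicity. Plated cells grew 12 h at 37 °C, 5% CO2, received 23 nL compound for 24 h, then got luciferase reagent, read after 12 min at RT.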
TRHR PAM: TRH receptor (human) allosteric enhancement; P34981; TRHR cells, fluo-8 calcium fluorescence, EC20 TRH enhancement; enhancement, % at 2 µM; 0.66% of 360,000 active; in the data active means enhancement above about 30%; further: 0% is about no effect
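TRHR-expressing cells loaded with fluo-8 calcium dye were read kinetically (ex 480/em 530) during compound addition, then stimulated with an EC20 of TRH (10 nM final). Enhancement of the Gq-mediated intracellular calcium response was scored.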
GLP1R ag: activates the human GLP-1 receptor. HEK293 GLP-1R CRE-luciferase, luminescence, 4-6 h; cells express a hypersensitive GLP-1R form. Potency, µM (series often up to 45.6 µM), for inactives: at the highest dose activation, actives largely listed as activators. 0.007% of 380,000 active. P43220; further: potency means the concentration at half of the fitted maximal effect; % of control where 0% means no effect
Target sequence (P43220 whole entry, looked up): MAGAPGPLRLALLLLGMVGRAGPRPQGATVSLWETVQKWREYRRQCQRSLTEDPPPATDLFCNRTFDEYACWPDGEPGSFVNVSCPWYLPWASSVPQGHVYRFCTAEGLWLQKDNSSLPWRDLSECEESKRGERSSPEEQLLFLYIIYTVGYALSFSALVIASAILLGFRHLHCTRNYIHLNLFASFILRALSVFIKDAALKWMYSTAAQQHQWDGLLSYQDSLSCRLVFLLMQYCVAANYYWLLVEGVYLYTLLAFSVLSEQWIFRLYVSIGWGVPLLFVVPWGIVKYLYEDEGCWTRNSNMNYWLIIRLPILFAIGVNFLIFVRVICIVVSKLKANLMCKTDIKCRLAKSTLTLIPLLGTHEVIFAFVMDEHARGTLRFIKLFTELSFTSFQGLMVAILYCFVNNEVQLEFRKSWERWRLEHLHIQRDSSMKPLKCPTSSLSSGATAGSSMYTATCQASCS
GLP-1R inv ag: acts as inverse agonist at human GLP-1 receptor. P43220. HEK293 GLP-1R CRE-luciferase, luminescence, 24 h; GLP-1R form is constitutively active. Potency, µM (series often up to 38.3 µM), without a hit: at the top dose activity change, negative = inhibition, most hits filed as inhibitors. 1.6% of 410,000 active. AID 624417; further: potency means the concentration at half of the fitted maximal effect; on the % scale 0 is the no-effect control and ±100 the full control effect; nearly all actives have a fitted effect of over 55% in size
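Assay principle: reduced luminescence from a cAMP-responsive reporter in HEK293 cells co-expressing a constitutively active GLP-1R. Conditions: 24 hr compound incubation, 37 deg C, 5% CO2.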
The depositor's hits bear a star; i = inactive; u = inconclusive; x = no result given; [ ] = another dose, or the depositor's remark. Compounds with a hit are over-represented: about 2.4% of the library has one in this group of screens. Unless noted, the call rests on the fitted dose curve; in most records, active means well fitted curve in the direction sought with a large enough effect; inconclusive means small, poorly fitted or top-dose-only effect, or another doubt; inactive means no such curve, though single readings can be large; an effect the other way counts as inactive or inconclusive.

SMILES | TRHR agonist | PTHR1 agonist | HEK293 tox | TRHR PAM | GLP1R ag | GLP-1R inv ag
Cc1ccc(S(=O)(=O)c2nc(-c3ccccc3)oc2N2CCCCCC2)cc1 | 0 | -62% | 0% | -5 | x | 6.3µM*
CCN(CC)P(=O)(Nc1cccc(C(F)(F)F)c1)c1ccc(N(C)C)cc1NC(=O)c1ccco1 (configuration not stated) | -1 | 3% | -8% | -7 | -5% | 2.5µM*
CCN(CC)S(=O)(=O)c1ccc(S(=O)(=O)N2CCCC2)cc1 | 0 | i | -5% | 38* | 3% | -2%
Fc1ccccc1C1c2[nH]c3ccccc3c2CCN1Cc1ccoc1 (configuration not stated) | 0 | -8% | 4% | -6 | 9% | 8.9µM*
CCCNC(=O)C1(C)CCCN(Cc2ccccc2Cl)C1 (configuration not stated) | x | i | 0% | x | 18% | -15%
CCn1ccc(C(=O)Nc2sc3c(c2C(=O)OC)CCC3)n1 | 0 | -15% | 14% | 2 | 8% | 26%
Cc1ccc2nc(NC(=O)C3CC(=O)N(Cc4ccco4)C3)sc2c1 (configuration not stated) | 1 | i | -3% | 36* | 2% | -22%
CSc1ncc(Cl)c(C(=O)Nc2c(C(=O)c3ccc(C)cc3)oc3ccccc23)n1 | 0 | i | -10% | 0 | x | 16%
O=C(NC12CC3CC(CC(C3)C1)C2)c1ccccc1O | 1 | -9%[57.5 µM] | -16% | -2 | 3% | 5.6µM*
CCCNS(=O)(=O)c1ccc(CCC(=O)Nc2cc(Cl)ccc2Oc2ccccc2)cc1 | 1 | -51%[57.5 µM] | -12% | -2 | -5% | u
Cc1nc(N2CCCCC2C)c2c(C)c(C(=O)Nc3cccc(C(F)(F)F)c3)sc2n1 (configuration not stated) | 0 | -23% | u | 2 | 4% | 10µM*
COc1ccc(OC)c(C(=O)Cn2nnc3ccccc3c2=O)c1 | 0 | -13% | -7% | 39* | -8% | 0%
CCN(CC)C(=O)c1sc2c(c1C)c(=O)n(-c1ccc(C)c(C)c1)c(=O)n2Cc1cccc(Cl)c1 | 1 | 9% | 0% | 0 | x | 5µM*
Cc1cc(C)c(NC(=O)CN2CCN(C)CC2)c(C)c1 | -1 | -25% | 3% | 32* | 1% | 14%
CC1CC(C)CN(CC(=O)NNC(=O)COc2ccc(Cl)cc2)C1 (configuration not stated) | 1 | i | 6% | -6 | -5% | u
CCOC(=O)N1CCN(C(=O)COC(=O)Cc2ccc(OC)cc2)CC1 | -1 | i | 10% | 34* | 7% | -11%
CC(=O)N1CCCc2cc(S(=O)(=O)NC(C(=O)NCc3ccc(C)cc3)C(C)C)ccc21 (configuration not stated) | 0 | i | -23% | 17 | -11% | -13%
O=C(N/N=C/c1ccccc1)c1ccc(OCc2ccccc2)cc1 | -1 | -12% | -8% | 2 | 7% | -11%
CC1CCCN(Cc2nc(Cc3ccccc3Cl)no2)C1 (configuration not stated) | 0 | -51% | 1% | -2 | 13% | 10µM*
O=c1oc2ccccc2cc1-c1nc2c(s1)CCc1ccccc1-2 | -1 | i | 347% | 11 | -8% | 11%
Cc1ccc(-n2cc(-c3ccccc3)c3c(NC4CCCC4)ncnc32)cc1 | 0 | i | -8% | -2 | x | 2.5µM*
CN(C)CCNC(C(=O)Nc1cccc(S(=O)(=O)N2CCOCC2)c1)c1ccccc1 (configuration not stated) | 1 | -3% | 3% | 36* | -5% | 13%
CN(C)c1ccc(C=C2C(=O)OC(C)(C)OC2=O)cc1 | 0 | -38% | -1% | 1 | -3% | -9%
CC(C)c1ccc(-c2nn(-c3ccccc3)cc2C2C(C#N)=C(N)OC3=C2C(=O)CC(C)(C)C3)cc1 (configuration not stated) | 0 | i | -30% | 1 | -11% | 13µM*
CCCCC(CC)CNS(=O)(=O)c1ccc2c(c1)CCN2C(=O)CCC(=O)O (configuration not stated) | 1 | -31%[57.5 µM] | 5% | 0 | -4% | 8%
SMILES | TRHR agonist | PTHR1 agonist | HEK293 tox | TRHR PAM | GLP1R ag | GLP-1R inv ag
O=C(/C(=C/c1ccc(Cl)cc1)c1nc2ccccc2[nH]1)c1cccs1 | 0 | -94% | u | 0 | -8% | 4.5µM*
COc1ccc(CNCCC(c2ccc(OC)cc2)c2ccccc2OC)cc1 (configuration not stated) | 1 | 0% | u | 3 | 5% | 10µM*
Fc1ccc(C2CC(c3ccco3)=NN2c2ccccc2)cc1 (configuration not stated) | 0 | -14% | 110% | 10 | 1% | 6.3µM*
CCOC(=O)C1(C(=O)OCC)COC(=O)C1CN1Cc2cc3ccccc3nc2C1 (configuration not stated) | x | -50% | -31% | x | -3% | u
O=C(O)CCC(=O)N1CCN(Cc2ccc3c(c2)OCO3)CC1 | 1 | -4% | -8% | 31* | -4% | 9%
Cc1ccc(-c2csc(Nc3ccccn3)n2)cc1 | 0 | -90% | -2% | -1 | -2% | u
Cc1ccc(OCC(=O)N(c2ccc(C)cc2)S(=O)(=O)c2ccc(Cl)cc2)cc1 | 0 | i | 0% | -7 | x | 4%
COc1ccc2cc1Oc1ccc(cc1)C[C@H]1c3c(cc(OC)c4c3Oc3c(ccc5c3[C@H](C2)N(C)CC5)O4)CCN1C | x | i | 0% | x | 9% | 2%
Cc1ccc(S(=O)(=O)N2C[C@H]3N(C(=O)OC(C)C)N(C(=O)OC(C)C)C[C@H](OC(=O)NCc4ccccc4)[C@@]3(O)C2)cc1 | x | i | -4% | x | 4% | u
O=C(CCn1cnc2ccccc2c1=O)Nc1ccc(Cl)c(Cl)c1 | 0 | -1%[57.5 µM] | -29% | 8 | -7% | 0%
COc1ccc(NC(=O)C2CCCN(S(=O)(=O)c3ccccc3)C2)c(OC)c1 (configuration not stated) | -1 | -35% | -2% | 33* | -2% | -26%
CCN1CCN(c2nc3c(C)cccn3c(=O)c2/C=C(\C#N)C(=O)NCCOC)CC1 | 30* | -1% | 77% | -5 | 8% | 13%
COC(=O)c1sc(S(=O)(=O)N2CCN(c3ccccc3F)CC2)c(C(=O)OC)c1C | x | -23% | u | x | 21% | 11µM*
CC(=O)c1cccc(NC(=O)c2ccc3c(c2)CCN3S(=O)(=O)c2ccccc2)c1 | 1 | -15% | -18% | 4 | -8% | u
CC1(C)Cc2c(cnn2-c2ccccc2)C(=O)/C1=N\NC(=O)c1ccccc1O | -1 | -27%[57.5 µM] | -27% | -1 | -12% | 11µM*
CCCCNc1ccc(-c2nc(-c3ccccc3)no2)cc1[N+](=O)[O-] | 1 | -2% | 2% | -1 | x | 16%
